Test [1] in a line: P-glycoprotein substrates identified in KB-8-5-11 adenocarcinoma cell line, qHTS therapeutic library screen (AID 1346987). Note: nearly all actives have a fitted effect of over 65% in size. An outline of the steps:
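Compounds are pinned in dose-response onto KB-8-5-11 cells (500 cells/well, colchicine-free medium) and left 72 h at 37 degree C. CellTiter-Glo luminescence then yields AC50 values.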
(In general: In qHTS, concentration-response curves come from the screen itself.)

The target of test [2] is Calcium and integrin-binding protein 1 (Homo sapiens) (UniProt Q99828). The test is described as follows: Primary qHTS for Identification of Calcium Integrin Binding Protein 1 (CIB1) Competitor (AID 1508620).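 Note: GST tagged CIB1 binding a fluorescein labelled alphaIIb integrin peptide tracer; top concentration of the series differs between compounds; % is set by controls: 0 for no effect and ±100 for the full control effect.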 The method in brief:
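Fluorescence polarization competition: CIB1-GST (1 uM final) preincubated with compound 15 min at room temperature, then FITC-labeled alphaIIb peptide (100 nM final) added for another 15 min. Polarization read at Ex 480/Em 540.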

A short description of test [3]: Primary qHTS for inhibitors of nuclear receptor binding SET domain protein 2 (NSD2) in an isogenic RCH-ACV NSD2 p.E1099K mutant (9B) (AID 1645876). Note: nearly all actives have a fitted effect of over 70% in size. Note: potency is the fitted concentration of half-maximal effect.
Test [4] addresses Phospholipid hydroperoxide glutathione peroxidase GPX4 (Homo sapiens) (UniProt P36969). Nature of the test: Primary qHTS Assay for Inhibitors of Recombinant Selenoprotein Glutathione Peroxidase 4 (GPX4) (AID 1845192). Note: nearly all actives have a fitted effect of over 65% in size. The method in brief: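 qHTS, GR-coupled: GPX4 200 nM + cpd 30 min RT → GSH 1 mM, NADPH 0.5 mM, GR 100 nM → CHP 0.5 mM start; fluor 340/450 at t0 and t15 min; no-enzyme wells as control.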

The target in test [5] is Luciferin 4-monooxygenase (Photinus pyralis) (UniProt P08659). The test is described as follows: Primary firefly luciferase (FLuc) qHTS assay for identification of artifact compounds. (AID 1845220). Note: nearly all actives have a fitted effect of over 60% in size. The conditions noted are these: outcome: dose series up to 54.1 µM unless noted. The method in brief: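 qHTS, 15 min compound preincubation with substrate (10 uM luciferin, 10 uM ATP) at RT, then 10 nM FLuc; 5 min; luminescence; % inhibition vs no-enzyme/DMSO controls, 4-parameter Hill fit.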

The test system of test [6] is Nanoluciferase (engineered Oplophorus gracilirostris luciferase). Nature of the test: Primary Nanoluciferase (NLuc) qHTS assay for identification of artifact compounds. (AID 1845222). An outline of the steps: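 Luminescence read-out of secreted NLuc in S16 cell conditioned medium (1:55); compounds tested with 15 min RT preincubation, then Nano-Glo substrate 1:100, 5 min. % inhibition vs no-enzyme and DMSO controls, 4-parameter Hill fit.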

For test [7], the system named is CRL-7250. Nature of the test: Cytotoxic Profiling of Annotated Libraries Using Quantitative High-Throughput Screening (AID 1296008). For max response: % is set by controls: 0 for no effect and ±100 for the full control effect. Note: nearly all actives have a fitted effect of over 60% in size. Note: potency is the fitted concentration of half-maximal effect. As to conditions: Five cell lines viability, CellTiter-Glo ATP luminescence, 48-72 h; max response: active compounds read low. The method in brief: (§1)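 Compounds were pin-transferred onto cells and incubated 48 or 72 hr at 37 degree Celsius, 95% humidity. CellTiter-Glo was added, plates sat 10 min at room temperature, then ATP-coupled luminescence was imaged as the viability read-out.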
For orientation: In ATP-based viability assays light output follows the ATP content of the culture.

Test [8] has as its system HEK293. The test is described as above. As to conditions: Five cell lines viability, CellTiter-Glo ATP luminescence, 48-72 h; max response: active compounds read low. The method in brief:
as §1

In test [9] the test system is HaCat. The description is as above. The conditions noted are these: Five cell lines viability, CellTiter-Glo ATP luminescence, 48-72 h; max response: active compounds read low. An outline of the steps:
as §1

Test [10] has as its system NIH3T3. Described as above. As to conditions: Five cell lines viability, CellTiter-Glo ATP luminescence, 48-72 h; max response: active compounds read low. The method in brief:
as §1

Test [11] concerns C33A. The test is described as follows: Primary qHTS to identify gynecologic anti-cancer compounds using libraries of approved drugs and bioactive compounds (AID 1345084). Note: % is set by controls: 0 for no effect and ±100 for the full control effect; nearly all actives have a fitted effect of over 55% in size. The conditions noted are these: Gynecologic cancer cell panel viability, ATPlite luminescence, 48 h; series mostly up to 57.5 µM. The method in brief:
(§2)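 48 h compound exposure at 37 C, 5% CO2; five-point qHTS. ATPlite luminescence readout of cell ATP.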

Test [12] concerns CAOV3. Described as above. The conditions noted are these: Gynecologic cancer cell panel viability, ATPlite luminescence, 48 h; series mostly up to 57.5 µM. An outline of the steps:
as §2

Test [13] deals with CASKI. The test is described as above. As to conditions: Gynecologic cancer cell panel viability, ATPlite luminescence, 48 h; series mostly up to 57.5 µM. An outline of the steps:
as §2

The test system of test [14] is Es-2. The test is described as above. As to conditions: Gynecologic cancer cell panel viability, ATPlite luminescence, 48 h; series mostly up to 57.5 µM. The method in brief:
as §2

Test [15] concerns Hek293T. The description is as above. The conditions noted are these: Gynecologic cancer cell panel viability, ATPlite luminescence, 48 h, control line for the selectivity index; series mostly up to 57.5 µM. An outline of the steps:
as §2

For test [16], the system named is JEG-3. The description is as above. As to conditions: Gynecologic cancer cell panel viability, ATPlite luminescence, 48 h; series mostly up to 57.5 µM. The method in brief:
as §2

Test [17] concerns OV90. The test is described as above. The conditions noted are these: Gynecologic cancer cell panel viability, ATPlite luminescence, 48 h; series mostly up to 57.5 µM. The method in brief:
as §2

Test [18] relates to PA-1. The description is as above. The conditions noted are these: Gynecologic cancer cell panel viability, ATPlite luminescence, 48 h; series mostly up to 57.5 µM. An outline of the steps:
as §2

Test [19] deals with Tov-21-G. Described as above. The conditions noted are these: Gynecologic cancer cell panel viability, ATPlite luminescence, 48 h; series mostly up to 57.5 µM. The method in brief:
as §2

Test [20] relates to Tov112D. The test is described as above. As to conditions: Gynecologic cancer cell panel viability, ATPlite luminescence, 48 h; series mostly up to 57.5 µM. An outline of the steps: as §2

Unmarked numbers belong to inactive results. Records with an inconclusive call do not appear. Activity calls are given as the source filed them. Calls come from the whole dose curve; as a rule, active = well fitted curve in the direction sought with a large enough effect; inconclusive = small, poorly fitted or top-dose-only effect, or another doubt; inactive = no such curve, though single readings can be large; an effect the other way counts as inactive or inconclusive.

Calcium and integrin-binding protein 1 (Homo sapiens), sequence (Q99828 whole entry, looked up): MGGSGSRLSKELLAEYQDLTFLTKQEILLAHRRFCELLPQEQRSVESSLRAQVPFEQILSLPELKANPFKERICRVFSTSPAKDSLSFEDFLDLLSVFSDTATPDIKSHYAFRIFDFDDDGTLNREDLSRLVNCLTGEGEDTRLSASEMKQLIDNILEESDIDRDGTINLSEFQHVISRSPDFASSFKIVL
Phospholipid hydroperoxide glutathione peroxidase GPX4 (Homo sapiens), sequence (P36969 whole entry, looked up): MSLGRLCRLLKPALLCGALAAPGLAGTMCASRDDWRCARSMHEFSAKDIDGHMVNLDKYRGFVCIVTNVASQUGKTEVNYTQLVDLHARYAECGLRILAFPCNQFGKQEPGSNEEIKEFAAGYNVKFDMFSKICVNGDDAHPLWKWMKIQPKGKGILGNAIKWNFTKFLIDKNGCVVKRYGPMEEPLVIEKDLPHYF

With `COc1ccc(CN(C(=O)[C@@H](N)Cc2c(C)cc(C(N)=O)cc2C)[C@@H](C)c2ncc(-c3ccccc3)[nH]2)cc1C(=O)O`, the Potency entry in test [1], in test [2], in [3], in test [4], in test [6] and in test [11] was “inactive” in each case. Besides, the Potency entry in test [12], in test [13], in test [14], in test [15], in test [16] and in test [17] was “inactive” in each case. The Potency entry in [18], in test [19] and in test [20] was “inactive” each time. Further, in test [5], the call was inactive. For the same molecule, the max response in test [7] was -8.53%; in [8] it was -8.03%; in test [9], 1.02%; in test [10], -6.08%.
Turning to `O=C1N[C@@H](Cc2ccccc2)CN2CCCC[C@@H]12`, the Potency entry in test [1], in [3], in [4], in [6], in test [11] and in test [12] was “inactive” each time. Further, the Potency entry in [13], in test [14], in test [15], in test [16], in test [17] and in test [18] was “inactive” in each case. Also, the Potency entry in [19] and in test [20] was “inactive” in each case. For the same molecule, the call in test [5] and in test [9] was inactive. Also, the max response in [7] was -11.6%; in test [8], -0.0326%; in [10] it was 1.01%.
On to `CC(=O)O[C@H]1CC[C@H]2[C@@H]3CC[C@H]4CC(=O)C=C(C)[C@]4(C)[C@H]3CC[C@]12C`, for which the Potency entry in [1], in test [2], in test [4], in test [6], in test [11] and in test [12] was “inactive” throughout. Further, the Potency entry in [13], in [14], in test [15], in test [16], in test [17] and in test [18] was “inactive” each time. The Potency result in test [19] and in test [20] was “inactive” throughout. The call in test [5] and in test [9] was inactive. For the same molecule, the max response was -4.94% in test [7] and -1.67% in test [10]. In test [8], the Potency was 23.1 µM (active).
Take `CCC1NC(=O)C2C(Cl)C(Cl)CN2C(=O)C(CC)NC(=O)CC(c2ccccc2)NC(=O)C(CO)NC1=O` (stereo unspecified): the Potency result in test [1], in test [2], in test [4], in test [6], in test [11] and in test [12] was “inactive” throughout. The Potency result in test [13], in test [14], in test [15], in [16], in test [17] and in [18] was “inactive” throughout. Further, in [20], the Potency result is “inactive”. Besides, the result in [5], in test [9] and in test [10] was inactive. Moreover, the max response in test [7] was 2.35%; in [8], -1.56%.
Consider `C=C(CO)C(=O)O[C@H]1CC(=C)[C@@H]2C[C@H](O)C(=C)[C@@H]2[C@H]2OC(=O)C(=C)[C@@H]21`, for which the Potency entry in test [2], in test [4], in [11], in [12], in test [13] and in test [15] was “inactive” each time. Also, the Potency entry in test [16], in test [17], in test [18], in [19] and in [20] was “inactive” each time. In addition, the Potency was 4.5 µM (active) in test [3] and 5.7 µM (active) in test [8]. The max response in test [7] is -4.04%; in [9], 4.94%.
`COC(=O)CC1CC2(C(=O)c3c(O)cccc3C2(O)C(=O)OC)C(C)O1` (stereo unspecified): the Potency result in test [1], in [2], in test [3], in [4], in test [6] and in test [11] was “inactive” each time. For the same molecule, the Potency entry in test [12], in [13], in test [14], in test [15], in test [16] and in test [17] was “inactive” throughout. For the same molecule, the Potency entry in [18], in [19] and in test [20] was “inactive” in each case. The outcome in [5] and in [9] was inactive. The max response is 2.33% in test [7], -1.89% in [8] and 4.05% in test [10].

Values taken from PubChem BioAssay (NCATS).
